These compounds were tested against T1, Non-receptor tyrosine-protein kinase TNK1 (Homo sapiens) (UniProt Q13470). Conditions: at 0.1 µM.
T1 sequence (whole entry): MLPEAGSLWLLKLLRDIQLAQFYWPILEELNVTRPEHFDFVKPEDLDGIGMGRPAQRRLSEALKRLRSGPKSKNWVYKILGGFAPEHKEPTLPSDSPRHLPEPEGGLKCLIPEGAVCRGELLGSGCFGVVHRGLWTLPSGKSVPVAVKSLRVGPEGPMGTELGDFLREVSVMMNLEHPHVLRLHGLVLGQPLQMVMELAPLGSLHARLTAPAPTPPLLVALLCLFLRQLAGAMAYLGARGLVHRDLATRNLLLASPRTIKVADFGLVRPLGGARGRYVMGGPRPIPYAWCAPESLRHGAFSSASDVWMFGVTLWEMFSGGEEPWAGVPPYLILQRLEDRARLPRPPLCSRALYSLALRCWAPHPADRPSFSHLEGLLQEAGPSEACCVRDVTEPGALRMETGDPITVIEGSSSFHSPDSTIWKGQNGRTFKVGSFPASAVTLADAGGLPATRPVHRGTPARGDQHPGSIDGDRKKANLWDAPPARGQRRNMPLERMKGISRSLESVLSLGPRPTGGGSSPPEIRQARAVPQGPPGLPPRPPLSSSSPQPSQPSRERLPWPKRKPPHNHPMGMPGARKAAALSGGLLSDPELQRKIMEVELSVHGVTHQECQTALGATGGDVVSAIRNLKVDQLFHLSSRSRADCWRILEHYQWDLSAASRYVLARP

Row | Compound | inhibition
1 | N#Cc1cccc(Nc2nccc(-c3cnn4ncccc34)n2)c1 | 11.9%
2 | Nc1nccc(-c2c(-c3ccc(F)cc3)ncn2CCCN2CCOCC2)n1 | 1.92%
3 | COc1cc(/C=N/Nc2ncnc3c2cnn3C(C)C)ccc1O | 1.37%
4 | O=C(Nc1ccc(Oc2ccc3[nH]c(NC(=O)c4ccco4)nc3c2)cc1)Nc1cc(C(F)(F)F)ccc1F | 9.16%
5 | Cc1ccc(Nc2ccnc(Nc3cccc(C(N)=O)c3)n2)cc1O | 8.82%
6 | COC(=O)c1cncc(/C=C/c2c(C)cc(O)cc2C)c1 | 4.05%
7 | NC(=O)c1cccc(Nc2nccc(Nc3cccc(F)c3)n2)c1 | 6.18%
8 | COc1cc2ncnc(Nc3ccc4c(cnn4Cc4ccccc4)c3)c2cc1OC | 7.1%
9 | CCn1c(-c2nonc2N)nc2c(C#CC(C)(C)O)nc(OCCNC)cc21 | 0.64%
10 | Nc1nccc(C#Cc2cncnc2Nc2ccc(OCc3cccc(F)c3)c(Cl)c2)n1 | 5.1%
11 | COC(=O)Nc1nc2cc(Oc3ccc(NC(=O)Nc4cccc(Br)c4)cc3)ccc2[nH]1 | 3.04%
12 | O=C1Nc2ccccc2/C1=C/Nc1ccc2[nH]c(=O)[nH]c2c1 | 4.65%
13 | NS(=O)(=O)c1ccc(Nc2cc(-c3cccc(O)c3)n[nH]2)cc1 | 4.11%
14 | COc1cc2ncn(-c3cc(OCc4ccccc4S(C)(=O)=O)c(C#N)s3)c2cc1OC | 38.6%
15 | CC(C)c1ccc(Nc2nccc(-c3cnn4ncccc34)n2)cc1 | 5.68%
16 | NS(=O)(=O)c1ccc(N/N=C2\C(=O)Nc3ccc(Cl)cc32)cc1 | 3.04%
17 | FC(F)(F)c1ccc(-c2nn3ncccc3c2-c2ccnc(Nc3ccc4c(c3)OCCO4)n2)cc1 | 6.18%
18 | Nc1ccc(C#Cc2cncnc2Nc2ccc(OCc3cccc(F)c3)c(Cl)c2)cc1 | -0.01%
19 | Cc1ccc(O)cc1Nc1ccnc2ccc(S(C)(=O)=O)cc12 | 4.13%
20 | NS(=O)(=O)c1ccc(NC=C2C(=O)Nc3ccc4ncsc4c32)cc1 | 15.6%

What follows are compounds tested against T1, Non-receptor tyrosine-protein kinase TNK1 (Homo sapiens). Conditions: at 1 µM.

Row | Compound | inhibition
21 | COc1cc2ncnc(Nc3ccc(C)c(O)c3)c2cc1OC | 23.8%
22 | Cc1cc(-c2ccccn2)cc(C)c1/C=C/c1cncc(-c2nn[nH]n2)c1 | 50.8%
23 | CC(C)c1ccc2c(c1)NC(=O)/C2=N/Nc1ccc(S(N)(=O)=O)cc1 | 9.9%
24 | CCn1c(-c2nonc2N)nc2ccc(F)cc21 | 9.97%
25 | CN(c1ccc(NC(=O)Nc2ccc(OC(F)(F)F)cc2)cc1)c1ccnc(Nc2cccc(S(N)(=O)=O)c2)n1 | 82.2%
26 | c1ccc(Nc2ncc(-c3ccccc3)o2)cc1 | 9.74%
27 | CCOc1nccc2c1nc(-c1nonc1N)n2CC | 20.1%
28 | COc1cccc(-n2ncc3c(N/N=C/c4ccc(S(C)(=O)=O)cc4)ncnc32)c1 | 20%
29 | Cc1ccc2c(-c3ccnc(Nc4cccc(C(F)(F)F)c4)n3)c(-c3ccccc3)nn2n1 | 19.5%
30 | NS(=O)(=O)c1cccc(Nc2cc(-c3ccc(F)cc3)n[nH]2)c1 | 16.2%
31 | CCCN1CCCC(c2ccc(Nc3nc(Nc4cc(F)ccc4C(N)=O)c4cc[nH]c4n3)c(OC)c2)C1 (configuration not stated) | 81%
32 | c1ccc(Cc2nc3ccc(Nc4ncnc5ccccc45)cc3[nH]2)cc1 | 11.4%
33 | N#Cc1cccc(Nc2nccc(-c3cnn4ncccc34)n2)c1 | 52.3%
34 | Nc1nccc(-c2c(-c3ccc(F)cc3)ncn2CCCN2CCOCC2)n1 | 5.56%
35 | COc1cc(/C=N/Nc2ncnc3c2cnn3C(C)C)ccc1O | 7.79%
36 | O=C(Nc1ccc(Oc2ccc3[nH]c(NC(=O)c4ccco4)nc3c2)cc1)Nc1cc(C(F)(F)F)ccc1F | 58.6%

Row | Compound | inhibition
37 | Cc1ccc(Nc2ccnc(Nc3cccc(C(N)=O)c3)n2)cc1O | 52.1%
38 | COC(=O)c1cncc(/C=C/c2c(C)cc(O)cc2C)c1 | 20%
39 | Cc1cc(O)cc(C)c1/C=C/c1cncc(C(=O)N(C)C)c1 | 1.79%
40 | NC(=O)c1cccc(Nc2nccc(Nc3cccc(F)c3)n2)c1 | 44.3%
41 | COc1cc2ncnc(Nc3ccc4c(cnn4Cc4ccccc4)c3)c2cc1OC | 35.6%
42 | CCn1c(-c2nonc2N)nc2c(C#CC(C)(C)O)nc(OCCNC)cc21 | 3.22%
43 | Nc1nccc(C#Cc2cncnc2Nc2ccc(OCc3cccc(F)c3)c(Cl)c2)n1 | 8.89%
44 | COC(=O)Nc1nc2cc(Oc3ccc(NC(=O)Nc4cccc(Br)c4)cc3)ccc2[nH]1 | 8.8%
45 | O=C1Nc2ccccc2/C1=C/Nc1ccc2[nH]c(=O)[nH]c2c1 | 21.3%
46 | NS(=O)(=O)c1ccc(Nc2cc(-c3cccc(O)c3)n[nH]2)cc1 | 7.43%
47 | COc1cc2ncn(-c3cc(OCc4ccccc4S(C)(=O)=O)c(C#N)s3)c2cc1OC | 77.9%
48 | CC(C)c1ccc(Nc2nccc(-c3cnn4ncccc34)n2)cc1 | 49.3%
49 | NS(=O)(=O)c1ccc(N/N=C2\C(=O)Nc3ccc(Cl)cc32)cc1 | 20.5%
50 | FC(F)(F)c1ccc(-c2nn3ncccc3c2-c2ccnc(Nc3ccc4c(c3)OCCO4)n2)cc1 | 22.2%
51 | Cc1ccc(O)cc1Nc1ccnc2ccc(S(C)(=O)=O)cc12 | 13.7%
52 | NS(=O)(=O)c1ccc(NC=C2C(=O)Nc3ccc4ncsc4c32)cc1 | 53.1%
